# Test results from PubChem BioAssay (NCATS).
# Inconclusive results are not listed. Values without a mark were called inactive. Calls of active or inactive are those of the source. Calls follow the shape of the dose curve; as a rule, active = well fitted cell-killing curve with a large enough effect; inconclusive = small, poorly fitted or top-dose-only effect; inactive = flat fitted curve, though single readings scatter.
# Experiment: qHTS of pediatric cancer cell lines to identify multiple opportunities for drug repurposing: Primary screen for TC32 cells (AID 1347089); also: nearly all actives have a fitted effect of over 60% in size
# Conditions: TC32 Ewing sarcoma viability, CellTiter-Glo luminescence, 48 h; series mostly up to 45.8 µM; activity change, negative = cytotoxic: at the top concentration
# Description: Drug repurposing or repositioning has been offered as a strategy for drug development in oncology programs. This approach has special potential for childhood cancers and other rare or orphan diseases, where the expected return on new drug development has been a disincentive to pharmaceuticals.
# In this project we exploit the poly-pharmacology of drugs to discover new indications via phenotypic screening of a panel of 19 well-characterized cell lines derived from solid tumors seen in children and adolescents. The goal is to identify approved drugs with previously unrecognized anticancer properties that has the potential to reveal new mechanisms and biological processes involved in carcinogenesis or drug resistance. We employed a titration-based paradigm (quantitative high-throughput screening or qHTS), where all compounds were tested at multiple concentrations for their effect on cell viability. Concentration-response curves (CRCs) were derived directly from the primary screen, and both potency and efficacy values were used to identify compounds with robust bioactivity profiles. We screened the NIH Chemical Genomics Center (NCGC) Pharmaceutical Collection (NPC) and Mechanism Interrogation Plate (MIPE) small molecule collections of approved and investigational compounds against these cell lines; and measured metabolically active cells after 48 hours of compound treatment as a proxy for cell viability.
# Assay Submitter: Nathalia J. Martinez, National Center for Advancing Translational Sciences, National Institutes of Health, Rockville, MD, USA; email: natalia.martinez@nih.gov
# [1] Shen, M et al. Quantitative high-throughput phenotypic screening of pediatric cancer cell lines identifies multiple opportunities for drug repurposing. Oncotarget 2017 Dec 19;9(4):4758-4772. PMID 29435139.
# The cells were obtained from University of North Carolina (UNC), Pediatric Preclinical Testing Program (PPT), and Coriell Institute (CI).
# qHTS cell viability assay:
# Cells were assayed in growth media at a density of 500-1,000 cells/well. Five microliters of cells were dispensed into 1,536-well, white, solid-bottom, TC-treated plates (Greiner Bio One) using a multidrop dispenser and incubated at 37 degrees C, 5% CO2, under a humidified atmosphere for 5 hours. Twenty-three nanoliters of compounds and controls (neutral control DMSO or positive control bortezomib at final concentration of 2.3 uM) were subsequently transferred by Kalypsys pintool. For primary screens, the MIPE collection was tested at 11-point dilutions (final concentrations range from 0.78 nM to 46 µM) and the NPC collection at 8-point dilutions (final concentrations range from 0.59 nM to 46 µM). Compounds tested in follow-up screens were assayed at 11-point dilutions. Cells were incubated for 48 hours, followed by addition of 3 uL of CellTiter-Glo (Promega). After a 15min incubation at room temperature, samples were analyzed for luminescence intensity using a ViewLux High-throughput CCD imager equipped with clear filters.
# % is scaled to controls: 0 for no effect and ±100 for the full control effect; potency is read from the fitted curve at half-maximal effect.
SMILES,"activity change, negative = cytotoxic",Potency
C[C@H](O)C(=O)Nc1c(I)c(C(=O)NC(CO)CO)c(I)c(C(=O)NC(CO)CO)c1I,6.28%,–
CCOC(=O)OC(C)OC1=C(C(=O)Nc2ccccn2)N(C)S(=O)(=O)c2ccccc21 (stereo not given),9.96%,–
CCn1cc(C(=O)O)c(=O)c2cnc(N3CCCC3)nc21,4.83% [at 9.17 µM],–
CN1CCN(CCCN2c3ccccc3Sc3ccc(S(=O)(=O)N(C)C)cc32)CC1,-0.317%,–
O=S1(=O)c2cccc3cccc(c23)N1CCCN1CCN(c2ccc(F)cc2)CC1,-9.53%,–
CN1[C@@H]2CC[C@H]1CC(OC(=O)c1c[nH]c3ccccc13)C2 (stereo not given in full),6.32%,–
COc1cc(C=C2CCC/C(=C\c3ccc(O)c(OC)c3)C2=O)ccc1O,–,938 nM (active)
Cc1nc2n(c(=O)c1CCN1CCC(c3noc4cc(F)ccc34)CC1)CCC[C@H]2O,2.84% [at 16 µM],–
CC(=O)O[C@]1(C(C)=O)CC[C@H]2[C@@H]3C[C@H](C)C4=CC(=O)CC[C@]4(C)[C@H]3CC[C@@]21C,4.5%,–
OC[C@@H](O)[C@@H](O[C@@H]1O[C@H](CO)[C@H](O)[C@H](O)[C@H]1O)[C@H](O)[C@@H](O)CO,15.7%,–
COc1cccc(CCc2ccccc2OCC(CN(C)C)OC(=O)CCC(=O)O)c1 (stereo not given),-9.43%,–
O=C1OC2(c3ccc(O)cc3Oc3cc(O)ccc32)c2ccccc21,10.4%,–
CC[C@@H](CO)NCCN[C@@H](CC)CO,7.81%,–
C[n+]1c2cc(N)ccc2cc2ccc(N)cc21 (tested in a mixture with another compound),–,14900 nM (active)
CC(C)COC(=O)c1ccc(N)cc1,12.6%,–
Cc1ccccc1C(=O)Nc1ccc(C(=O)N2CCCC(N(C)C)c3ccccc32)cc1 (stereo not given),12.8%,–
CC(=O)OCC(=O)NCCCOc1cccc(CN2CCCCC2)c1,2.71%,–
CC(C)(CO)[C@@H](O)C(=O)NCCCO,10.6%,–
O=C(CCCN1CCC(O)(c2ccc(Br)cc2)CC1)c1ccc(F)cc1,-18.2%,–
CC(Cc1ccccc1)(NC(=O)CN)c1ccccc1 (stereo not given),14.2%,–

SMILES,"activity change, negative = cytotoxic",Potency
C[C@]12C=CC(=O)C=C1CC[C@@H]1[C@@H]2[C@@H](O)C[C@@]2(C)[C@H]1CC[C@]2(O)C(=O)CO,-5.2%,–
CCCCCCCCCCCCCCNCCO,-7.83%,–
CCN(CC)C(=O)N1CCN(C)CC1,2.68%,–
COc1cc(-c2ccc(=O)[nH]n2)ccc1OC(F)F,-9.24%,–
CC(C)(Oc1ccc(Cl)cc1)C(=O)O,2.71%,–
C[C@@H]1C[C@H]2[C@@H]3C[C@H](F)C4=CC(=O)C(Cl)=C[C@]4(C)[C@@]3(F)[C@@H](O)C[C@]2(C)[C@@]1(O)C(=O)CO,5.92%,–
O=C1c2ccccc2C(=O)C1c1ccccc1,13.1%,–
O=C1OCCN1/N=C/c1ccc([N+](=O)[O-])o1,-0.22%,–
CCCCC(=O)O[C@]1(C(=O)CO)CC[C@H]2[C@@H]3CCC4=CC(=O)CC[C@]4(C)[C@H]3[C@@H](O)C[C@@]21C,0%,–
Cc1c(N(C)CS(=O)(=O)O)c(=O)n(-c2ccccc2)n1C,11.6%,–
CC(C)NC[C@@H](O)COc1cccc2ccccc12,4.15%,–
CCN1CCC[C@H]1CNC(=O)c1c(OC)ccc(Br)c1OC,13.9%,–
c1ccc(OCc2ccc(CCCN3CCOCC3)cc2)cc1,1.82%,–
CC1(C)O[C@@H]2[C@@H](CO[C@@]3(COS(N)(=O)=O)OC(C)(C)O[C@@H]23)O1,15.1%,–
COCc1c(C(C)C)nc(C(C)C)c(/C=C/[C@@H](O)C[C@@H](O)CC(=O)O)c1-c1ccc(F)cc1,–,1490 nM (active)
Cc1ccc(C(=O)C(C)CN2CCCCC2)cc1 (stereo not given),3.4%,–
COc1ccc(C2C(=O)c3ccccc3C2=O)cc1,12.8%,–
C[C@]12C=CC(=O)C=C1[C@@H](F)C[C@@H]1[C@@H]2[C@@H](O)C[C@@]2(C)[C@H]1CC[C@]2(O)C(=O)CO,10.7%,–
C[C@H]1[C@H](NC(=O)/C(=N/OC(C)(C)C(=O)O)c2csc(N)n2)C(=O)N1S(=O)(=O)O (stereo in doubt),1.42%,–
C/C=C(/C(=C/C)c1ccc(O)cc1)c1ccc(O)cc1,1.62%,–
